This is an account of results in PubChem BioAssay (EPA / NIEHS).

Results filed as inconclusive are left out. Calls of active or inactive are those of the source. The calls were made as follows, unless noted: active = hit-call score of the fitted dose curve at least 0.9, where 1 is the maximum; inactive = score below 0.9.

For assay [1], the target named is Glucocorticoid receptor (Homo sapiens) (UniProt P04150). The assay can be described thus: ATG_GR_TRANS: Attagene TRANS-FACTORIAL HepG2 Assay for human Glucocorticoid Receptor (GR) (AID 2282978; active = hit-call score of the fitted dose curve at least 0.9, where 1 is the maximum;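 also: activators score as hits since higher reporter transcript over DMSO is fitted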). The note with it: HepG2 Attagene TRANS GR reporter, mRNA transcription. The method in brief: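 HepG2 cells transiently transfected with multiplexed reporter units in which chimeric NR-GAL4 proteins drive GAL4-UAS reporters; 24 h compound exposure. Reporter mRNA measured by RT-PCR, 6-FAM labelling, HpaI digestion and capillary electrophoresis; gain-of-signal fitted versus DMSO.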

Assay [2] addresses Bile acid receptor (Homo sapiens) (UniProt Q96RI1). Briefly: ATG_FXR_TRANS: Attagene TRANS-FACTORIAL HepG2 Assay for Farnesoid X Receptor (FXR) (AID 2282979; active = hit-call score of the fitted dose curve at least 0.9, where 1 is the maximum;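 also: hits raise reporter mRNA above DMSO so AC50 marks FXR activation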). The note with it: HepG2 Attagene TRANS FXR-GAL4 reporter transcription. The method in brief:
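Chimeric FXR-GAL4 activity in transiently transfected human HepG2 liver cells is scored as induction of reporter mRNA after 24 h of dosing. Detection uses RT-PCR with fluorescent labelling and capillary electrophoresis, with DMSO serving as baseline.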

Assay [3] has as its target Oxysterols receptor LXR-alpha (Homo sapiens) (UniProt Q13133). Briefly: ATG_LXRa_TRANS: Attagene TRANS-FACTORIAL HepG2 Assay for human Liver X Receptor alpha (LXRa) (AID 2282980; active = hit-call score of the fitted dose curve at least 0.9, where 1 is the maximum). Particulars: HepG2 Attagene TRANS reporter, LXRa transactivation. The method in brief:
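Transient HepG2 transfectants, 24 h dosing, RT-PCR/CE mRNA reporter quantitation; gain-of-signal vs DMSO.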

Assay [4] has as its target Oxysterols receptor LXR-beta (Homo sapiens) (UniProt P55055). Briefly: ATG_LXRb_TRANS: Attagene TRANS-FACTORIAL HepG2 Assay for human Liver X Receptor beta (LXRb) (AID 2282981; active = hit-call score of the fitted dose curve at least 0.9, where 1 is the maximum). The note with it: HepG2 Attagene TRANS GAL4-LXRb reporter, mRNA. The method in brief:
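Gain-of-signal mRNA reporter endpoint, DMSO as negative control. Transiently transfected HepG2 cells carrying the NR-Gal4 chimera and GAL4-UAS reporter units were treated 24 h; transcripts quantified by RT-PCR and capillary electrophoresis fluorescence.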

Assay [5] can be described thus: ATG_M_06_TRANS: Attagene TRANS-FACTORIAL HepG2 Assay for M06 Transcription Factor (Internal Marker) (AID 2282983; active = hit-call score of the fitted dose curve at least 0.9, where 1 is the maximum). The note with it: HepG2 Attagene TRANS M06 internal marker reporter. Put shortly: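 Measured by capillary electrophoresis of fluorescently labelled RT-PCR products, this endpoint reflects reporter mRNA in HepG2 cells harbouring exogenous NR-GAL4 reporter constructs after 24 h exposure, with DMSO as baseline.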

Assay [6] in a line: ATG_M_32_TRANS: Attagene TRANS-FACTORIAL HepG2 Assay for M32 Transcription Factor (Internal Marker) (AID 2282984; active = hit-call score of the fitted dose curve at least 0.9, where 1 is the maximum;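 also: transcript level of a background control reporter unit measured by RT-PCR and capillary electrophoresis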). Particulars: HepG2 Attagene TRANS M32 internal marker reporter. Put shortly: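 Capillary electrophoresis of 6-FAM-labelled reporter fragments gives the signal; data fitted for gain over DMSO negative control. Source: HepG2 cells bearing transient multiple reporter transcription units, 24 h exposure.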

In assay [7] the target is Nuclear receptor subfamily 4 group A member 2 (Homo sapiens) (UniProt P43354). Briefly: ATG_NURR1_TRANS: Attagene TRANS-FACTORIAL HepG2 Assay for human Nuclear Receptor Related Protein 1 (NURR1) (AID 2282985; active = hit-call score of the fitted dose curve at least 0.9, where 1 is the maximum). Particulars: HepG2 Attagene TRANS reporter, mRNA readout. Put shortly: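 HepG2 / transient MRTU transfection / 24 h compound exposure / RT-PCR + CE fluorescence of reporter mRNA / gain-of-signal vs DMSO.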
Chain of Nuclear receptor subfamily 4 group A member 2 (Homo sapiens) (P43354 whole entry, looked up): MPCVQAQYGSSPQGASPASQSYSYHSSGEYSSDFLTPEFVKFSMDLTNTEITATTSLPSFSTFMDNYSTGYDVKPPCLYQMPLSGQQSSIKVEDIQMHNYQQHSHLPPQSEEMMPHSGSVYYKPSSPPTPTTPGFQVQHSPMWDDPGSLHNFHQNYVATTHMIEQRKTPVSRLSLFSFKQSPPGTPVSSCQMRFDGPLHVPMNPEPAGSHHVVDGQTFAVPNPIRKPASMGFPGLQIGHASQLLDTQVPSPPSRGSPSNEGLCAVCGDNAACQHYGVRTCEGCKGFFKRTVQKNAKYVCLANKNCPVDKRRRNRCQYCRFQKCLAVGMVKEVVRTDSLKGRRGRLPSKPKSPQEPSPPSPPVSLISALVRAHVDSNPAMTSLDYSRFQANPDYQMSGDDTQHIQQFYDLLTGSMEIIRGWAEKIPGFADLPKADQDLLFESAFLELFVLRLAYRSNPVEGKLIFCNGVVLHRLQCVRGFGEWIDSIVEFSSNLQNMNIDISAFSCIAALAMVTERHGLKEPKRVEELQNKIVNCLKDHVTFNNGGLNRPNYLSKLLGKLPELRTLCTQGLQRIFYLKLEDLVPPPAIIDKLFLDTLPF

In assay [8] the target is Nuclear respiratory factor 1 (Homo sapiens) (UniProt Q16656). Briefly: ATG_NRF1_CIS: Attagene CIS-FACTORIAL HepG2 Assay for human Nuclear Respiratory Factor 1 (NRF1) Orphan Gene (AID 2282987). The note with it: HepG2 NRF1 cis-element reporter, Attagene multiplex; actives raise or lower the signal. Put shortly:
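HepG2 cells transiently transfected with multiple reporter transcription units under cis-regulatory promoter control, so endogenous transcription-factor activity is read. After 24 h compound exposure, reporter mRNA quantified by RT-PCR, fluorescent labelling, HpaI digestion and capillary electrophoresis; bidirectional fitting versus DMSO.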

Assay [9] can be described thus: ATG_NFI_CIS: Attagene CIS-FACTORIAL HepG2 Assay for human Nuclear Factor I (NFI) (AID 2282989). The note with it: HepG2 cis-regulatory reporter, NFI response element transcription; actives raise or lower the signal. Put shortly: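 After transient transfection of HepG2 with cis-promoter reporter constructs and 24 h dosing, RNA is reverse-transcribed, amplified, 6-FAM end-labelled and HpaI-digested before capillary analysis. Bidirectional curve fitting against DMSO.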

Assay [10] addresses Myc proto-oncogene protein (Homo sapiens) (UniProt P01106). Briefly: ATG_Myc_CIS: Attagene CIS-FACTORIAL HepG2 Assay for human Myelocytomatosis (Myc) Proto-Oncogene Transcription Factor (AID 2282990). Particulars: HepG2, Attagene cis-reporter transcription factor activity; actives raise or lower the signal. Put shortly: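 Transiently transfected HepG2 cells bearing cis-promoter reporter units for endogenous transcription factors; 24 h exposure. Reporter mRNA measured by RT-PCR, 6-FAM primer extension, HpaI cut and capillary electrophoresis; bidirectional fit relative to DMSO.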

The nature of assay [11]: ATG_NF_kB_CIS: Attagene CIS-FACTORIAL HepG2 Assay for human Nuclear Factor Kappa B (NF-kB) (AID 2282991). Particulars: HepG2 Attagene cis-factorial NF-kB reporter mRNA; actives raise or lower the signal. The method in brief: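 HepG2 cells transiently transfected with multiplexed cis-element reporter units measuring endogenous transcription factor activity; reporter mRNA read 24 h after dosing by RT-PCR, fluorescent labelling, HpaI digestion and capillary electrophoresis. Bidirectional fit against DMSO baseline.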

Assay [12] is described as follows: ATG_NRF2_ARE_CIS: Attagene CIS-FACTORIAL HepG2 Assay for human Nuclear Factor Erythroid 2 Related Factor 2 (NFR2) response to Antioxidant Response Elements (ARE) (AID 2282992). Particulars: HepG2 Attagene ARE/NRF2 reporter, transcription factor activity; actives raise or lower the signal. The method in brief: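 Transient MRTU transfection of HepG2; 24 h compound exposure; TriZol RNA, RT with oligo(dT), PCR, 6-FAM primer extension, HpaI cut, CE. Bidirectional fit vs DMSO.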

Assay [13] in a line: ATG_Oct_MLP_CIS: Attagene CIS-FACTORIAL HepG2 Assay for human Octamer-Binding Transcription Factor (Oct) (AID 2282993). The note with it: HepG2 Attagene cis-factorial Oct reporter, mRNA; actives raise or lower the signal. The method in brief: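 Cells of the HepG2 line express promoter-controlled reporter sequences whose mRNA levels, after 24 h treatment, are measured by RT-PCR and capillary electrophoresis. Increases and decreases are scored relative to DMSO.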

Assay [14] has as its target Cellular tumor antigen p53 (Homo sapiens) (UniProt P04637). Briefly: ATG_p53_CIS: Attagene CIS-FACTORIAL HepG2 Assay for human p53 Transcription Factor (AID 2282994). Particulars: HepG2 p53 cis-element reporter, Attagene mRNA; actives raise or lower the signal. The method in brief:
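HepG2, transient MRTU transfection (cis promoter elements, endogenous TFs); 24 h dosing; RNA isolation, RT-PCR, 6-FAM primer extension, HpaI digest, CE fluorescence; bidirectional fit vs DMSO.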

The nature of assay [15]: BSK_3C_TissueFactor: BioMAP Diversity Plus: 3C Assay for Tissue Factor Biomarker Activity (AID 2282997). Particulars: BioMAP 3C HUVEC, tissue factor biomarker readout; actives raise or lower the signal. Put shortly:
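Values derive from bidirectional curve fitting against DMSO of Tissue Factor ELISA signals, taken 24 h after dosing primary human umbilical vein endothelial cells.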

The nature of assay [16]: BSK_3C_uPAR: BioMAP Diversity Plus: 3C Assay for Urokinase-type plasminogen activator receptor (uPAR) Biomarker Activity (AID 2282998). Particulars: BioMAP 3C HUVEC, uPAR biomarker ELISA; actives raise or lower the signal. The method in brief:
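Endothelial primary cells of human umbilical vein origin received test chemical; 24 h later uPAR was assayed by ELISA. Fitting was bidirectional, DMSO as negative control.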
On the technique in general: ELISA stands for enzyme-linked immunosorbent assay.

Assay [17] is described as follows: BSK_3C_VCAM1: BioMAP Diversity Plus: 3C Assay for Vascular cell adhesion molecule 1 (VCAM1) Biomarker Activity (AID 2282999). Particulars: BioMAP 3C HUVEC, VCAM1 ELISA, cytokine-stimulated; actives raise or lower the signal. Put shortly: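 Human umbilical vein endothelial cells (3C system), biomarker read by ELISA 24 h after dosing; bidirectional fit against DMSO baseline. Cytotoxicity tracked by SRB total-protein staining in parallel cultures at biomarker time.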

The target of assay [18] is Hepatocyte nuclear factor 4-alpha (Homo sapiens) (UniProt P41235). Briefly: ATG_HNF4a_TRANS: Attagene TRANS-FACTORIAL HepG2 Assay for human Hepatocyte Nuclear Factor 4 alpha (HNF4a) (AID 2282982; active = hit-call score of the fitted dose curve at least 0.9, where 1 is the maximum). Particulars: HepG2 HNF4a transactivation reporter, mRNA readout. The method in brief:
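Gain-of-signal mRNA induction, relative to DMSO vehicle, was read after 24 h compound treatment of HepG2 cells bearing transfected GAL4-UAS reporters. Detection used RT-PCR, 6-FAM primer extension and capillary electrophoresis.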

Assay [19] addresses Transcriptional activator Myb (Homo sapiens) (UniProt P10242). The assay can be described thus: ATG_Myb_CIS: Attagene CIS-FACTORIAL HepG2 Assay for human Myeloblastosis (Myb) Proto-Oncogene Transcription Factor (AID 2282986). The note with it: HepG2 Attagene CIS-FACTORIAL Myb reporter transcription; actives raise or lower the signal. The method in brief: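 HepG2 cells were transiently transfected with cis-regulated multiple reporter transcription units reflecting endogenous Myb activity, then exposed to compound for 24 hours. Reporter mRNA was measured by RT-PCR with capillary electrophoresis; bidirectional fitting versus DMSO baseline.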

For orientation: AC50 means the concentration at which the activity in the assay is half-maximal.

Chain of Bile acid receptor (Homo sapiens) (Q96RI1 whole entry, looked up, the tested form may be a part): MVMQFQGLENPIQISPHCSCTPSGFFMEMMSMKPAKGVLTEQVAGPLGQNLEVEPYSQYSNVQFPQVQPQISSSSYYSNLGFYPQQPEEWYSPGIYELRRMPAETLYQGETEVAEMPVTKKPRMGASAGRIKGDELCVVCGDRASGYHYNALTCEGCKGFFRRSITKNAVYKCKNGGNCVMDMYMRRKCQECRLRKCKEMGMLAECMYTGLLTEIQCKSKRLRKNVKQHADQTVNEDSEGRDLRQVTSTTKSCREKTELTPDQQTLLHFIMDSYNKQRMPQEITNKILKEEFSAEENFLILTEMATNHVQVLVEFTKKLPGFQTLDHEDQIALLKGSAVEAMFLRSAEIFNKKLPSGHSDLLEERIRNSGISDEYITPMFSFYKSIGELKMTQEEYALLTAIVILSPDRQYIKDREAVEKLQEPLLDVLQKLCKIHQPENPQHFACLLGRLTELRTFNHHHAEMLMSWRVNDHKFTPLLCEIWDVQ
Chain of Nuclear respiratory factor 1 (Homo sapiens) (Q16656 whole entry, looked up): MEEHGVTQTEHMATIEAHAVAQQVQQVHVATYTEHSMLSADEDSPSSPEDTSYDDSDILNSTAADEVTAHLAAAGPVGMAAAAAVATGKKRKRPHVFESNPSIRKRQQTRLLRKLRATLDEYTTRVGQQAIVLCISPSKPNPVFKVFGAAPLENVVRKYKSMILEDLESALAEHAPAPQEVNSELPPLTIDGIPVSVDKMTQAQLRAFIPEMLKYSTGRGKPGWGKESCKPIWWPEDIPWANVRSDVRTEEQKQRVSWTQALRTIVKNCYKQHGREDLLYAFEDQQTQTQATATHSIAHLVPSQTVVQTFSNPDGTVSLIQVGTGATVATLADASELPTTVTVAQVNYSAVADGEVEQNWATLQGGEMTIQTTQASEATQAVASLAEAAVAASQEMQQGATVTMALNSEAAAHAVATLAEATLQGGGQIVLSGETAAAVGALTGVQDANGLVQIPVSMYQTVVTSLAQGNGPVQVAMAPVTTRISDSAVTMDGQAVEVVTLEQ
Chain of Hepatocyte nuclear factor 4-alpha (Homo sapiens) (P41235 whole entry, looked up, the tested form may be a part): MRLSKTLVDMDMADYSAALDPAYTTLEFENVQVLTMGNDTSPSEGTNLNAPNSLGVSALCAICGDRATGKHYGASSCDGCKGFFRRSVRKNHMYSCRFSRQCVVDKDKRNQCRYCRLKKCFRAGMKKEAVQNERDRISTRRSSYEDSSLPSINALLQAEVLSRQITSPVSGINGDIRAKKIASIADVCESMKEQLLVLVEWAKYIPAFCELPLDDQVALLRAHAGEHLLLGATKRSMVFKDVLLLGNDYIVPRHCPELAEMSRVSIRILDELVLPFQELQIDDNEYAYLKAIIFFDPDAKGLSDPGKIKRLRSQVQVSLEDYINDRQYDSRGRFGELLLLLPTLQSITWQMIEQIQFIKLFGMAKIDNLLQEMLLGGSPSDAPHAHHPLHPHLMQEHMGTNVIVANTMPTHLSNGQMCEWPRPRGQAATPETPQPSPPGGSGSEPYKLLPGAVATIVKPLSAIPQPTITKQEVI
Chain of Oxysterols receptor LXR-beta (Homo sapiens) (P55055 whole entry, looked up, the tested form may be a part): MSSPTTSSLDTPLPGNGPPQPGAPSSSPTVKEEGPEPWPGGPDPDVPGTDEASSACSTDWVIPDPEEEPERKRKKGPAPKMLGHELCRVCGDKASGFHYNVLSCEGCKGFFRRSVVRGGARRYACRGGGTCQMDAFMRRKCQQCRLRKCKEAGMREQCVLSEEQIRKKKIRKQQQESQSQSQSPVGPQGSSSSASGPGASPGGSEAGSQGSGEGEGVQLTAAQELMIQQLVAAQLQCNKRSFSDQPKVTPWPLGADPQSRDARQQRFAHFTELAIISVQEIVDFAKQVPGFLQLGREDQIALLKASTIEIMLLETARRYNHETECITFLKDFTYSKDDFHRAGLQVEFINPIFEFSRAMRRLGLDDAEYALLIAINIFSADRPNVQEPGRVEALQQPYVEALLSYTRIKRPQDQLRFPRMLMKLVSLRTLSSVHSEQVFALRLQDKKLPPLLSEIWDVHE
Chain of Transcriptional activator Myb (Homo sapiens) (P10242 whole entry, looked up): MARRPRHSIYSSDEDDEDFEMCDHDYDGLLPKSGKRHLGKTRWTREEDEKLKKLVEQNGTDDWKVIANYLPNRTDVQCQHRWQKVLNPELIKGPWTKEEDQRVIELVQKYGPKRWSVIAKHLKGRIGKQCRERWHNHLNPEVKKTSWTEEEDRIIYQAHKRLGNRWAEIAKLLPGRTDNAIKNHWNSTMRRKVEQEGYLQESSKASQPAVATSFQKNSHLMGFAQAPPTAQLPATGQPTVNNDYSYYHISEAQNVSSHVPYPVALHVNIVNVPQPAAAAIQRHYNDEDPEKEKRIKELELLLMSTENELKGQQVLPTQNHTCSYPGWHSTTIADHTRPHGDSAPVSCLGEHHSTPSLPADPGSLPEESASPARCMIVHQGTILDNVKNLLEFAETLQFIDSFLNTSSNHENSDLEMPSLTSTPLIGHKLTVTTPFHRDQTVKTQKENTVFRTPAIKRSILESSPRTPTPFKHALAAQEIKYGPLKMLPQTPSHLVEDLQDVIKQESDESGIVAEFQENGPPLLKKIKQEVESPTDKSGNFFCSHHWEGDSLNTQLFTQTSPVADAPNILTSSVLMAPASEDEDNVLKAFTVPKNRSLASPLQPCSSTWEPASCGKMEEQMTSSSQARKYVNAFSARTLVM
Chain of Oxysterols receptor LXR-alpha (Homo sapiens) (Q13133 whole entry, looked up): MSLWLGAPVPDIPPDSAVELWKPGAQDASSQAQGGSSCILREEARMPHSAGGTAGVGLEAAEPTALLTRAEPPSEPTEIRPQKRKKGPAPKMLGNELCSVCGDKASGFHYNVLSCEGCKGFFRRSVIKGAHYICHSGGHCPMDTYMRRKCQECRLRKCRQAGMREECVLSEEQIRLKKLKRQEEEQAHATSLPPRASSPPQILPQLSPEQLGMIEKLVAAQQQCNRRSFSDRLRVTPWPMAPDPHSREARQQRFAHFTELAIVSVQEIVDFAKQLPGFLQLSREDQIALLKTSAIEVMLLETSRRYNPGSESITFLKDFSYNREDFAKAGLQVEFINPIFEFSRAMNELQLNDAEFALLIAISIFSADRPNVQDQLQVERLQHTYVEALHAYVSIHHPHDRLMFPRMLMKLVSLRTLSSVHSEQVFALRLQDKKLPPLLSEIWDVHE
Chain of Myc proto-oncogene protein (Homo sapiens) (P01106 whole entry, looked up): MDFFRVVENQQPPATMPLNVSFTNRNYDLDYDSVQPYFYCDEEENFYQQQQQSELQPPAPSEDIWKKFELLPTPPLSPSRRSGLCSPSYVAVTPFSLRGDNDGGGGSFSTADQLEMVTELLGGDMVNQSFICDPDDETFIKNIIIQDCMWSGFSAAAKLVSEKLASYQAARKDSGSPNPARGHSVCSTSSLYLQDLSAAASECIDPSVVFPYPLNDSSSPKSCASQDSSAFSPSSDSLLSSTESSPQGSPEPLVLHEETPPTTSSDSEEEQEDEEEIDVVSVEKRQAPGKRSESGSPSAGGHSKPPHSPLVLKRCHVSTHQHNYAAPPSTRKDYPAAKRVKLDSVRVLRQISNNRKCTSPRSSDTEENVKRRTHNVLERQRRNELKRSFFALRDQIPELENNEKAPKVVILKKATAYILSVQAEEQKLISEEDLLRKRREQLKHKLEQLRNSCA
Chain of Cellular tumor antigen p53 (Homo sapiens) (P04637 whole entry, looked up): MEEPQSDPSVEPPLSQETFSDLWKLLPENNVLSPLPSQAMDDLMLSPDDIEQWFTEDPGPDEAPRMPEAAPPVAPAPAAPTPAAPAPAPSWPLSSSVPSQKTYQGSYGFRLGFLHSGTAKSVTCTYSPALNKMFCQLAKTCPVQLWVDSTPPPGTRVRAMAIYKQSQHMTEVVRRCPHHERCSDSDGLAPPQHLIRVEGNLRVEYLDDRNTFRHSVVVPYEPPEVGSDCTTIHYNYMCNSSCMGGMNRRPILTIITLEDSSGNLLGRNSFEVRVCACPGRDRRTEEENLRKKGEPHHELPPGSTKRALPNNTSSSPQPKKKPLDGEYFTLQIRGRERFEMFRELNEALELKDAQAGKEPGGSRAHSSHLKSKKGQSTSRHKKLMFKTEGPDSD

In the case of `CC1=CC(C)C(C=O)C(C)C1` (configuration not stated) (tested in a mixture with another compound), the outcome in [1], in assay [2], in assay [3], in assay [4], in [5] and in assay [6] was inactive. For the same molecule, the result in assay [7], in [8], in assay [9], in assay [10], in [11] and in assay [12] was inactive. Besides, the molecule was classed as inactive in [13], in assay [14], in assay [15], in assay [16] and in assay [17].
On to `CCc1cccc(O)c1`, for which the molecule was classed as inactive in [2], in assay [18], in [19], in assay [8], in assay [9] and in assay [13]. Besides, in [14], the molecule was classed as inactive.
Consider `CC/C=C\CCOC(C)OCC` (configuration not stated), for which the call in assay [1], in assay [18], in assay [5], in [7], in assay [19] and in [8] was inactive. Also, the outcome in assay [12], in assay [13] and in assay [14] was inactive.
As for `CCC(=O)OC(C)(C)C1CC=C(C)CC1` (configuration not stated), the call in assay [2], in [4], in [18], in assay [6], in assay [7] and in assay [8] was inactive. Besides, the molecule was classed as inactive in assay [13] and in assay [14]. Also, in assay [12], the AC50 was 127 µM (active).
Take `CC12CCC(C1)C(C)(C)C2O` (configuration not stated): the molecule was classed as inactive in assay [2], in assay [4], in assay [18], in [7], in assay [19] and in assay [8]. In addition, the outcome in assay [9], in [10], in assay [11], in assay [12], in [13] and in [14] was inactive.
`CCCCCCC(O)CCOC(C)=O` (configuration not stated): the result in assay [2], in assay [18], in assay [5], in assay [8], in assay [9] and in assay [10] was inactive. In addition, the call in assay [11], in assay [12], in [13] and in assay [14] was inactive.
For `O=c1cc[nH]cc1`, the molecule was called inactive in assay [2], in assay [3], in assay [18], in assay [6], in assay [7] and in assay [19]. Further, the call in [8], in assay [9], in assay [10], in assay [11], in assay [12] and in assay [13] was inactive.
On to `CC1=C(C=O)C(C)(C)CCC1`, for which the call in assay [2], in assay [3], in [4], in assay [8], in assay [9] and in assay [10] was inactive. In addition, the call in [11], in assay [12] and in assay [13] was inactive.
For the molecule `C=CC(O)CCCCC` (configuration not stated), the molecule was called inactive in assay [2], in [18], in [19], in [8], in assay [9] and in assay [10]. The molecule was called inactive in assay [14]. For the same molecule, the AC50 in assay [12] is 38 µM (active); in assay [13], 45.6 µM (active).
With `CCCCCCCCSCc1cc(C)c(O)c(CSCCCCCCCC)c1`, the call in assay [2], in assay [4], in assay [18], in assay [6], in assay [7] and in [19] was inactive. The molecule was called inactive in assay [8], in assay [9], in assay [10], in assay [11], in [12] and in assay [13]. The call in assay [14] was inactive.
